According to PubChem BioAssay (NCATS):
Values joined by “and” are separate entries in the source; they are usually repeats but may differ in a detail not shown here. Identical values can stand only once. Inconclusive results are not listed. Active and inactive are the calls of the source. Unless noted, how the calls were made is not given here.

Legend:
[1] = qHTS Assay for Identifying Gametocytocidal Compounds (AID 743244; active means well fitted curve in the direction sought with a large enough effect; an effect the other way counts as inactive or inconclusive; further: potency means the concentration at half of the fitted maximal effect;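 on max response: on the % scale 0 is the no-effect control and ±100 the full control effect; actives lower the fluorescent signal which means gametocytes are killed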); conditions: P. falciparum 3D7 stage III-V gametocytes, alamarBlue, 72 h; max response: stronger effect = lower value
Procedure, shortened: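 3D7 gametocytes, stages III–V, 20,000/well; cpd 72 h, 37 °C/5% CO2; + alamarBlue 24 h; fluor. Ex 525/Em 598.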

[2] = qHTS profiling for inhibitors of Plasmodium falciparum (3D7) proliferation (AID 743322);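 further: infected erythrocytes exposed to compound for 72 h before lysis; 100% = DMSO vehicle wells and 0% = 0.29 µM artemisinin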; conditions: P. falciparum 3D7 proliferation; at 28.7 µM (top of the series)
Procedure, shortened: (§1)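 Parasite DNA was quantified by SYBR Green I fluorescence (ex 485, em 535 nm) after overnight lysis in saponin/Triton buffer at room temperature. Cultures at 0.3% parasitemia and 2.5% hematocrit were first exposed to compound for 72 h at 37 C; signals were normalised to artemisinin (0.29 uM) and vehicle wells.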

[3] = qHTS profiling for inhibitors of Plasmodium falciparum (DD2) proliferation (AID 743323); conditions: lower = more inhibition; at 28.7 µM (top of the series)
Procedure, shortened: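 SYBR Green fluorescence (ex 485, em 535 nm) of lysed cultures gives parasite DNA content; wells normalized to artemisinin (0.29 uM) and DMSO controls. Infected red cells: 0.3% parasitemia, 2.5% hematocrit, 72 h, 37 C.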

[4] = qHTS profiling for inhibitors of Plasmodium falciparum (HB3) proliferation (AID 743324; active means well fitted curve in the direction sought with a large enough effect; an effect the other way counts as inactive or inconclusive;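 further: 100% = DMSO vehicle wells and 0% = artemisinin-treated control wells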); conditions: Plasmodium falciparum HB3 blood-stage proliferation; at 28.7 µM (top of the series)
Procedure, shortened: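 SYBR Green fluorescence (485 ex/535 em) of lysed cultures, incubated overnight at room temperature in the dark, quantifies parasite DNA. Infected erythrocytes at 0.3% parasitemia and 2.5% hematocrit were exposed 72 h; values normalized to DMSO and 0.29 uM artemisinin controls.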

[5] = qHTS profiling of the MIPE4 collection as inhibitors of Plasmodium falciparum (3D7) proliferation (AID 743344);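 further: scaled between DMSO vehicle wells and 0.29 µM artemisinin as full inhibition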; conditions: P. falciparum 3D7 in erythrocytes, SYBR Green DNA fluorescence, 72 h; at 28.5 µM (top of the series) unless noted
Procedure, shortened: as §1

[6] = qHTS profiling of the MIPE4 collection as inhibitors of Plasmodium falciparum (DD2) proliferation (AID 743345); conditions: P. falciparum Dd2 in erythrocytes, SYBR Green DNA, 72 h; at 28.5 µM (top of the series) unless noted
Procedure, shortened: as §1

[7] = qHTS assay for cell viability of HEK293 cells (AID 743288; active means well fitted curve in the direction sought with a large enough effect; an effect the other way counts as inactive or inconclusive; further: on the % scale 0 is the no-effect control and ±100 the full control effect; nearly all actives have a fitted effect of over 50% in size); conditions: ATP luminescence (CellTiter-Glo), 18 h; max response: stronger effect = lower value
Procedure, shortened: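 Viable-cell counts were inferred from luciferase-based ATP content in HEK293 cells seeded at 2,000/well, pre-incubated ≥5 h, then dosed with DMSO-solubilised compounds for 18 h at 37 C.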

[8] = qHTS assay for cell viability of the p53RE-bla HCT-116 cell line (AID 743292; active means well fitted curve in the direction sought with a large enough effect; an effect the other way counts as inactive or inconclusive; further: on the % scale 0 is the no-effect control and ±100 the full control effect; nearly all actives have a fitted effect of over 55% in size)
Procedure, shortened: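 Luminescent ATP quantitation (CellTiter-Glo) served as the viability read-out; reagent was added after 16 h compound exposure at 37 C and read after 30 min at room temperature. Cells: p53RE-bla HCT-116, 4,000 per well.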

SMILES | Potency [1] | remaining parasite growth % (stronger effect = lower value) [2] [%] | activity, percent of control [3] [%] | remaining proliferation (% of control), lower = more inhibition [4] [%] | parasite growth, % of DMSO control [5] [%] | parasite growth remaining, % of DMSO control (lower = more inhibition) [6] [%] | max response [1] | max response [7] | Potency [8]
CCc1ccc(OCc2ccccc2C(=O)Nc2ccc3nc(C)cc(N)c3c2)cc1 | 8.33 µM (active) | -0.867 | 0.0556 | 0.0187 | 5.35 | 6.22 |  |  | 
COc1ncc(-c2ccc3nccc(-c4ccnnc4)c3c2)cc1NS(=O)(=O)c1ccc(F)cc1F | 0.935 µM (active) | -1.12 | -0.177 | -1.02 | 4.65 | 7.55 |  |  | 
CC(C)(C)COc1ccc(-n2cc(C(=O)O)cn2)cc1C#N |  | 28.3 | 88.8 | 91.7 | 75 | 90.1 | 54.6% (inactive) |  | 
CN1CCN(CCOc2cc(OC3CCOCC3)c3c(Nc4c(Cl)ccc5c4OCO5)ncnc3c2)CC1 | 18.7 µM (active) | 0.208 | 1.7 | -0.659 | 5.31 | 8.1 |  |  | 
CC(C)[C@H](CO)Nc1nc(Nc2ccc(C(=O)O)c(Cl)c2)c2ncn(C(C)C)c2n1 |  | 41.8 | 35.2 | 28.6 | 29.4 | 51 | 63.2% (inactive) |  | 
CN(C)Cc1ccc(-c2nc3cccc4c3n2CCNC4=O)cc1 |  | 86.1 | 90 | 94 |  | 100 | 13% (inactive) |  | 
O=c1cc(CN2CCOCC2)occ1OCCCCCSc1ccnc2cc(C(F)(F)F)ccc12 |  | 28.8 | 26.8 | 17.5 | 36.7 |  | 18.6% (inactive) |  | 
Cc1nc(N)sc1-c1ccnc(Nc2ccc(N3CCOCC3)cc2)n1 |  | 2.54 | 7.68 | 10.5 | 6.44 | 9.15 | -1.3% (inactive) |  | 
CCn1cc(C(=O)O)c(=O)c2ccc(C)nc21 |  |  |  |  |  |  | 5.72% (inactive) and 15.6% (inactive) | 1.7% (inactive) and -2.87% (inactive) | inactive
O=C(O)Cc1cccc2ccccc12 |  |  |  |  |  |  | 19.3% (inactive) and -5.56% (inactive) | 1.25% (inactive) and 0.847% (inactive) | inactive
O=C(O)CCC1CCC(c2cc(F)ccc2F)(S(=O)(=O)c2ccc(Cl)cc2)CC1 (stereo not given) |  | 23.3 | 74.5 | 56.3 | 66.9 | 93.8 | -21% (inactive) |  | 
O=C(O)c1ccc(-c2cc3cccnc3c(-c3ccc4nonc4c3)n2)cc1 |  | 98.1 | 92.9 | 93.9 | 15.8 | 53.9 | 33.8% (inactive) |  | 
OC[C@@H](O)[C@H](O)[C@H](O)[C@@H](O)CO |  |  |  |  |  |  | 1.74% (inactive) and -2.1% (inactive) |  | 
OC[C@H]1O[C@@H](n2cnc3c2NC=NC[C@@H]3O)C[C@H]1O |  | 97.1 | 106 | 99.7 | 81.4 | 92.5 | 12.6% (inactive) |  | 
CC(=O)Nc1ccc([C@H](C)C(=O)Nc2ncc(C(C)C)s2)cc1 |  | 95.5 | 101 | 93.4 | 5.36 | 104 | 12.4% (inactive) |  | 
CO[C@H]1C[C@@H]2CC[C@@H](C)[C@@](O)(O2)C(=O)C(=O)N2CCCC[C@@H]2C(=O)O[C@H]([C@@H](C)C[C@@H]2CC[C@H](O)[C@H](OC)C2)CC(=O)[C@H](C)C=C(C)[C@@H](O)[C@@H](OC)C(=O)[C@H](C)C[C@H](C)C=CC=CC=C1C |  |  |  |  | 5.33 |  |  |  | 
O=c1cc(-c2ccccc2)oc2cc(O)cc(O)c12 |  |  |  |  | 48.1 |  |  | -14.1% (inactive) | inactive
COc1cc2ncnc(-n3nc(-c4ccccn4)nc3N)c2cc1OC |  | 68.8 | 96.4 | 74 |  |  |  |  | 
COc1ccc2c(Oc3ccc(NC(=O)c4c(C)n(CC(C)(C)O)n(-c5ccccc5)c4=O)cc3F)ccnc2c1 |  |  |  |  | 18.3 |  |  |  | 
c1ccc2c(-c3cnn4cc(-c5ccc(N6CCNCC6)cc5)cnc34)ccnc2c1 | 3.72 µM (active) | -1.65 | -0.291 |  | 4.34 | 5.98 |  |  | 
COc1cccc2c1CCCC2CCCN1CCN(C2CCCCC2)CC1 (stereo not given) |  | -0.577 | 3.08 | 1.97 | 6.86 | 54.8 |  |  | 
